# Measured values from ChEMBL document CHEMBL3988442, “University of Dundee, Small-Polar-MMV Screening Library” (2021).
# The whole screen tested about 69,000 compounds, of which about 1,000 (1.4%) showed an effect of 50% or more. The entries come from a sample that favours strong results as a whole.
# Tested on: Leishmania donovani
# Assay: Leishmania intramacrophage assay
# Format: functional, organism-based
# Set-up: scale not given: in the data most compounds retested in dose-response had high values
smiles,measurement,setting,value
O=C(c1cccnc1)N1CCC2(CC1)CCN(Cc1ccccn1)C2=O,Percent Effect,"30.3 µM, […]",28.38%
Cc1cc(C)n(CC2CCCCN2CC(=O)N(C)Cc2ccco2)n1 (stereo unspecified),Percent Effect,"30.3 µM, […]",-27.36%
Cc1oncc1C(=O)N1CCC2(CCN(Cc3ccccn3)C2=O)C1 (stereo unspecified),Percent Effect,"30 µM, 30.03 µM",-19.39%
COc1cccc(Nc2nc(C3CCNCC3)c3ccccn23)c1.Cl,Percent Effect,"30.3 µM, […]",-2.973%
CCC(N)C(=O)N1CCC(OCc2ccc(Cl)c(Cl)c2)CC1.Cl (stereo unspecified),Percent Effect,"30.3 µM, […]",81.5%
Cc1cnn(CCNCC(O)c2ccc(F)c(F)c2)c1 (stereo unspecified),Percent Effect,"30.3 µM, […]",-10.99%
COC(C)(C)CC(C)NCc1cc(-c2ccco2)on1 (stereo unspecified),Percent Effect,"30.3 µM, […]",-19.81%
Cc1nc(C)c(C)c(N2CCC(NCCOc3ccccc3)CC2)n1,Percent Effect,"30.3 µM, […]",58.55%
COc1ccnc(N2CCN(C(=O)c3csc(C4CC4)n3)CC2)n1,Percent Effect,"30 µM, 30.03 µM",15.31%
CCOC(=O)c1ccccc1NC(=O)CN(C)Cc1ccccc1Cl.O=C(O)C(=O)O,Percent Effect,"30.3 µM, […]",23.74%
CCS(=O)(=O)CCNC1CCN(c2nc3ccc(Cl)cc3s2)CC1,Percent Effect,"30.3 µM, […]",66.16%
O=C(c1ccoc1)N1CCCCC1c1nc[nH]n1 (stereo unspecified),Percent Effect,"30.3 µM, […]",24.92%
O=C(CC1CC1)NCc1cn2c(n1)CN(C(=O)C1CCOCC1)CC2,Percent Effect,"30.3 µM, […]",-40.34%
CSc1cccc(NC(=O)CCC(=O)Nc2nccs2)c1,Percent Effect,"30.3 µM, […]",36.02%
CNC(=O)N1CC[C@@H]2CN(Cc3cccc(Cl)c3)S(=O)(=O)[C@@H]2CC1,Percent Effect,"30.3 µM, […]",7.409%
O=C(Nc1cccc(OCC(F)F)n1)c1ccncc1F,Percent Effect,"30.3 µM, […]",29.54%
CCCC(=O)Nc1ccc(CC(=O)N(C)CCc2cn[nH]c2)cc1,Percent Effect,"30.3 µM, […]",12.21%
N#Cc1c(Cl)nsc1NCC1(c2ccccc2)CCC1,Percent Effect,"30.3 µM, […]",91.2%
Cc1cccc(-n2cc(CNc3ncnc4c3CCNCC4)cn2)c1,Percent Effect,"30.3 µM, […]",61.6%
CCC(Nc1nc(C)nc2onc(C)c12)c1nc(C)c(C)s1 (stereo unspecified),Percent Effect,"30.3 µM, […]",15.33%
O=C(CCc1ccsc1)NC1CCN(c2cccc(F)c2)CC1,Percent Effect,"30.3 µM, […]",-29.46%
CN1CCN(c2ncc3c(=O)n(-c4cccc(F)c4)c(=O)[nH]c3n2)CC1,Percent Effect,"30 µM, 30.03 µM",19.86%
O=C(Cc1cccs1)NC1CCN(c2cccc(F)c2)CC1,Percent Effect,"30 µM, 30.03 µM",26.53%
CCNC(=O)[C@@H]1C[C@H](N)CN1c1cc(C(F)(F)F)nc(N2CCCC2)n1,Percent Effect,"30.3 µM, […]",23.81%
CCc1cc(N2CCC(NCCc3ccc(C)o3)CC2)nc(C)n1,Percent Effect,"30.3 µM, […]",9.521%
Cc1nc(N(C)C)nc(-c2cccc(-c3ccn(CCCF)n3)c2)c1C,Percent Effect,"30.3 µM, […]",-3.93%
COc1ccccc1Nc1nc2c(C)nn(C)c2c(=O)n1C,Percent Effect,"30.3 µM, […]",-67.83%
CC(C)Nc1cccc(C(=O)NCC(O)c2cccc(F)c2)c1 (stereo unspecified),Percent Effect,"30.3 µM, […]",8.412%
Cc1cc(C)n(-c2cncc(N3CCC(C(=O)N(C)C)CC3)n2)n1,Percent Effect,"30.3 µM, […]",-6.574%
Cn1cc(-c2nnn3c2COC(CNC(=O)c2cccs2)C3)cn1 (stereo unspecified),Percent Effect,"30.3 µM, […]",37.28%
O=C(N1CCOCC1)N1CCc2ncnc(NC3CCC3)c2CC1.O=C(O)C(F)(F)F,Percent Effect,"30.3 µM, […]",14.85%
CSCC1CCN(C(=O)c2ccccc2NCc2cccnc2)C1 (stereo unspecified),Percent Effect,"30.3 µM, […]",-38.07%
CC1(C)CN(C(CNS(N)(=O)=O)c2ccc(Cl)cc2)CCO1 (stereo unspecified),Percent Effect,"30.3 µM, […]",-5.286%
Cc1cccc(-n2cnnc2CCCN2CCOCC2)c1,Percent Effect,"30.3 µM, […]",22.56%
Cc1nnc([C@@]23CCO[C@@H]2CCN(S(=O)(=O)c2ccccc2)C3)o1,Percent Effect,"30.3 µM, […]",56.06%
O=C1CO[C@H]2CN(Cc3cccc4[nH]ccc34)C[C@@H]2N1C1CCOCC1,Percent Effect,"30.3 µM, […]",12.12%
COCCCNC(=O)COc1ccccc1C(F)(F)F,Percent Effect,"30.3 µM, […]",6.767%
COc1ccc(CN2C[C@@H](CN(C)C)[C@@H](CO)C2)cc1CN1CCCC1,Percent Effect,"30.3 µM, […]",7.971%
COc1cccc(C(O)CN2CCN(C(=O)CCC(C)C)CC2)c1 (stereo unspecified),Percent Effect,"30.3 µM, […]",-26.89%
CCC(C)Oc1ccc(CNCCc2c[nH]cn2)cc1Cl (stereo unspecified),Percent Effect,"30.3 µM, […]",99.79%
CCn1c(N)nc2cc(C(=O)N3Cc4ccccc4C3)cnc21,Percent Effect,"30.3 µM, […]",1.909%
Cn1cc(C2CC(=O)NC23CCN(C(=O)Cc2ccccn2)CC3)cn1.O=C(O)C(F)(F)F (stereo unspecified),Percent Effect,"30.3 µM, […]",2.376%
Cc1cnc(C)c(N2CCCC(CO)(Cc3ccccc3C)C2)n1 (stereo unspecified),Percent Effect,"30.3 µM, […]",58.45%
CCS(=O)(=O)N1C[C@@H](c2ccccc2)[C@@]2(CCNC2=O)C1,Percent Effect,"30.3 µM, […]",42.69%
CC(C)OCCC(=O)NS(=O)(=O)N1CCOc2ccccc21,Percent Effect,"30.3 µM, […]",-11.14%
Cl.c1cc(NCc2ccncc2)nc(C2CCCNC2)c1 (stereo unspecified),Percent Effect,"30.3 µM, […]",20.7%
Cc1nc2c(NCC(C)N(C)c3ccccc3)ncnc2o1 (stereo unspecified),Percent Effect,"30.3 µM, […]",33.01%
Cc1cccc(CN2CCc3ncnc(N4CCCC4)c3CC2)n1.O=C(O)C(F)(F)F,Percent Effect,"30.3 µM, […]",43.68%
CC(C)C(C(N)=O)c1cccc(Cl)c1 (stereo unspecified),Percent Effect,"30.3 µM, […]",23.22%
CC[C@@H]1N(Cc2ccoc2)CCC[C@]12CCC(=O)N2CCOC.O=C(O)C(F)(F)F,Percent Effect,"30.3 µM, […]",-8.415%
CC(Cc1cncs1)Nc1ncnc2cccc(F)c12 (stereo unspecified),Percent Effect,"30.3 µM, […]",50.92%
CC(Nc1nc(-c2ccncc2)nc2c1CCNC2)c1ccccc1 (stereo unspecified),Percent Effect,"30.3 µM, […]",41.34%
COCCCNC(=O)Cc1nc(-c2ccncc2)n[nH]1,Percent Effect,"30.3 µM, […]",-25.69%
Clc1ccc2nc(N3CCC(NCCCC4CCOC4)CC3)sc2c1 (stereo unspecified),Percent Effect,"30.3 µM, […]",61.31%
OC(CNc1nc(C2CCCC2)nc2c1CCNCC2)C(F)(F)F (stereo unspecified),Percent Effect,"30.3 µM, […]",100.7%
CO[C@@H]1CCN(C(=O)c2cc(C)on2)C[C@@H]1Cc1ccccc1,Percent Effect,"30.3 µM, […]",52.23%
Cc1ccc(Br)cc1NC(=O)NC1CCC2(C1)OCCO2 (stereo unspecified),Percent Effect,"30.3 µM, […]",23.67%
CN(Cc1ccsc1)C(=O)c1nc(N2CCCC2)ncc1Cl,Percent Effect,"30.3 µM, […]",20.2%
CCn1c(N)nc2cc(C(=O)NCCc3ccccc3C)cnc21,Percent Effect,"30 µM, 30.03 µM",29.75%
O=C(O)C(F)(F)F.O=C(c1cccc(Cl)c1)N1CC[C@H]2[C@H]1CCN2CC1CCOCC1,Percent Effect,"30 µM, 30.03 µM",39.19%
O=S(=O)(NCCc1c[nH]c2ccc(F)cc12)C1CCOCC1,Percent Effect,"30.3 µM, […]",23.05%
CN(C)c1ccc(CC(=O)N[C@@H]2CCNC[C@H]2O)cc1,Percent Effect,"30 µM, 30.03 µM",-29.81%
c1ccc(OCCNCc2cccs2)nc1,Percent Effect,"30.3 µM, […]",46.82%
Cc1n[nH]c(SCCNC2CCN(c3nc4ccccc4s3)CC2)n1,Percent Effect,"30.3 µM, […]",6.253%
CN1[C@H]2CC[C@@H]1CN(C(=O)c1ccc(-c3ccccc3)[nH]1)CC2,Percent Effect,"30.3 µM, […]",78.84%
Cc1nc(C(=O)N(C)CC2CCCO2)nn1-c1ccccc1C(C)C (stereo unspecified),Percent Effect,"30.3 µM, […]",0.9975%
CCn1nccc1CN(C)C(=O)Cn1cc2c(n1)c(C)nn2CC,Percent Effect,"30.3 µM, […]",72.98%
COc1ccc(CN2CCC3(CC2)CN(c2ccccn2)CCO3)cc1.O=C(O)C(F)(F)F.O=C(O)C(F)(F)F,Percent Effect,"30.3 µM, […]",-28.76%
CCc1cc(N2CCC(NCCc3ccccc3F)CC2)nc(C)n1,Percent Effect,"30.3 µM, […]",63.92%
CC1(C(=O)NC2CCCC2)CCCN(c2ncccn2)C1 (stereo unspecified),Percent Effect,"30.3 µM, […]",2.815%
Cc1cc(N2CCC(N(C)C(=O)Nc3ccccc3)CC2)nc(C)n1,Percent Effect,"30 µM, 30.03 µM",11.78%
O=C(O)C(F)(F)F.O=C(O)C(F)(F)F.O=C(O)CN1CCCC2(CCN2Cc2cccc(F)c2)C1 (stereo unspecified),Percent Effect,"30.3 µM, […]",-0.8696%
Cc1nnc([C@@]23CCO[C@@H]2CCN(S(C)(=O)=O)C3)o1,Percent Effect,"30.3 µM, […]",-7.004%
CCc1nc(NC2CC(=O)N(CC3CCCCC3)C2)ncc1C (stereo unspecified),Percent Effect,"30.3 µM, […]",15.64%
Cn1cc(C2CN(C(=O)Cc3coc(-c4ccccc4)n3)CCO2)cn1 (stereo unspecified),Percent Effect,"30.3 µM, […]",1.481%
COc1ccccc1CCN(C)C(=O)NC(C)c1nncn1C (stereo unspecified),Percent Effect,"30 µM, 30.03 µM",13.36%
COc1cc(CN2CCC(COCc3ccccc3)CC2)cc(OC)c1,Percent Effect,"30.3 µM, […]",11.79%
CCc1ccc(Cn2nccc2NC(=O)C2CCS(=O)(=O)C2)cc1 (stereo unspecified),Percent Effect,"30.3 µM, […]",28.09%
COc1ccc(-c2nnc([C@H]3CCN(C4CCC4)C3)o2)cc1,Percent Effect,"30.3 µM, […]",5.132%
O=C(c1ccc(Cn2ccccc2=O)o1)N1CCSCC1,Percent Effect,30 µM,34.1%
Cc1nc2c(c(NC3CCN(Cc4ccccc4)CC3)n1)CCNCC2,Percent Effect,"30.3 µM, […]",8.424%
c1ccc(-c2nc3c(c(NCCn4cccc4)n2)CCNCC3)nc1,Percent Effect,"30.3 µM, […]",4.707%
Cc1nc2c(c(NCc3cc4ccccc4s3)n1)CCNCC2,Percent Effect,"30.3 µM, […]",99.76%
Cc1nc2c(c(NCc3nc4ccccc4s3)n1)CCNCC2,Percent Effect,"30.3 µM, […]",11.81%
Cc1nc2c(c(NCC(O)c3ccccc3Cl)n1)CCNCC2 (stereo unspecified),Percent Effect,"30.3 µM, […]",52.68%
Cc1nc2c(c(NCc3ccc(-c4ccccn4)s3)n1)CCNCC2,Percent Effect,"30.3 µM, […]",74.83%
Cc1nc2c(c(NCC3Cc4ccccc4CN3C)n1)CCNCC2 (stereo unspecified),Percent Effect,"30.3 µM, […]",11.22%
c1ccc(-c2nc3c(c(NCCn4ccnn4)n2)CCNCC3)nc1,Percent Effect,"30.3 µM, […]",12.83%
Cc1nc2c(c(NCC(c3ccccc3C)N(C)C)n1)CCNC2 (stereo unspecified),Percent Effect,"30.3 µM, […]",37.15%
COC[C@@]12CCC[C@@H]1CN(C(=O)CN(C)C)C2.O=C(O)C(F)(F)F,Percent Effect,"30.3 µM, […]",2.882%
CCc1cnc(CCNC(C)CC(=O)Nc2cccc(C)c2C)s1 (stereo unspecified),Percent Effect,"30.3 µM, […]",0.8494%
COCC1CN(Cc2cccc(C#N)c2)Cc2nccn2C1 (stereo unspecified),Percent Effect,"30.3 µM, […]",20.19%
CNC[C@H]1CC[C@H](c2cc(CN(C)S(=O)(=O)N(C)C)n(C)n2)CC1.Cl,Percent Effect,"30.3 µM, […]",29.88%
COCC1CC2(CCN(C(=O)c3ccc(C)nc3)CC2)CO1.O=C(O)C(F)(F)F (stereo unspecified),Percent Effect,"30.3 µM, […]",25.55%
CN(C)[C@@H]1CCN(C(=O)NC2CCCC2)[C@H]1Cc1cnn(C)c1.O=C(O)C(F)(F)F,Percent Effect,"30 µM, 30.03 µM",11.61%
Cc1cc(N2CCC(c3nccn3Cc3cscn3)CC2)ccn1,Percent Effect,"30.3 µM, […]",-14.56%
